“And” between values parts separate entries of the source, which are not always exact repeats. Equal values may be shown once. Results filed as inconclusive are left out. Where a structure was tested more than once in an assay, its records may differ in their call. The source made the active and inactive calls. Rule for the calls: active = hit-call score of the fitted dose curve at least 0.9, where 1 is the maximum; inconclusive = response in the unintended direction; inactive = score below 0.9.
Target: Cellular tumor antigen p53 (Homo sapiens) (UniProt P04637)
Sequence (P04637 whole entry, looked up): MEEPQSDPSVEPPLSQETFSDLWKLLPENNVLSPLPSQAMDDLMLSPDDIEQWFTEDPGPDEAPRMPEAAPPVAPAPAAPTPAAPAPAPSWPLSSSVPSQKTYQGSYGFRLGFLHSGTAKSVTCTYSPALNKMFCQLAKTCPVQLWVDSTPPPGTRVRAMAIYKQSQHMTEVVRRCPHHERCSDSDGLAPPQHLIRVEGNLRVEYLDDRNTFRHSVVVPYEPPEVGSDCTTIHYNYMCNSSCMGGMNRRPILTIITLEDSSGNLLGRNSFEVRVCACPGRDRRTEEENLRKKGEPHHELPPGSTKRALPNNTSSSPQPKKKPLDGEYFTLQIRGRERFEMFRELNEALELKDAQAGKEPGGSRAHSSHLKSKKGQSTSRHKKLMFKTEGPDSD
Assay: TOX21_p53_BLA_p4_ratio: Tox21 HCT-116 p53 Agonism Beta-lactamase Assay, Ratio, Phase 4 (AID 2283601)
Excerpt: TOX21_p53_BLA_p4 is a cell-based, single-readout assay that uses HCT116, a human intestinal cell line, […] in a 1536-well plate.TOX21_p53_BLA_p4_ratio is an assay readout measuring reporter gene via receptor activity and designed using inducible reporter (beta lactamase induction) detected with GAL4 b-lactamase reporter gene. The signal is derived from the ratio of cleaved (ch2) to uncleaved (ch1)reporter gene substrate used as the measure of target activity.Data from the assay component TOX21_p53_BLA_p4_ratio was analyzed into 1 assay endpoint. This assay endpoint, TOX21_p53_BLA_p4_ratio, was analyzed in the positive analysis fitting direction relative to DMSO as the negative control and baseline of activity. Using a type of inducible reporter, gain-of-signal activity can be used to understand changes in the reporter gene as they relate to the gene TP53. Furthermore, this assay endpoint can be referred to as a primary readout, because this assay has produced multiple assay endpoints where this ratio serves a reporter gene function to understand target activity. To generalize the intended target to other relatable targets, this assay endpoint is annotated to the DNA binding intended target family, where the subfamily is tumor suppressor.
Thawing Method: Place 14 mL of pre-warmed thaw medium into a 15 mL of conical tub. Remove the vial of cells to be thawed from liquid nitrogen and thaw rapidly by placing at 37C in a water bath with gentle agitation for 1-2 minutes. Decontaminate the vial by wiping with 70% ethanol before opening in a biological safety cabinet. Transfer the vial contents drop-wise into 14 mL of thaw medium in a sterile 15-mL conical tub. Centrifuge cells at 900 rpm for 4 minutes and resuspend in thaw medium. Transfer contents to the T75 tissue culture flask containing Thaw Medium and place flask in a humidified 37C/5% CO2 incubator. Switch to growth medium at first passage.Propagation Method: Aspirate medium, rinse once in DPBS, add 0.25% Trypsin/EDTA and swirl to coat the cell evenly. Add an equal volume of Growth Medium to inactivate Trypsin after 2-3 minutes incubation at 37C. Centrifuge cells at 900 rpm for 4 minutes and resuspend in growth medium. Cell should be passage or fed at least twice a week.Assay Protocol: Harvest cells from culture in growth medium and resuspend in assay medium. 2.2 Dispense 4000 cells/5 uL/well into 1536-well black/clear bottom plates using a Multidrop dispenser. After the cells were incubated at 37C for 5 hours, 23 nL of compounds dissolved in DMSO were transferred to the assay plate by a PinTool resulting in a 217-fold dilution. Incubate the plates for 16 hours at 37C, 5% CO2. Add 1 uL of 6X LiveBLAzer FRET B/G (CCF4-AM) Substrate Mixture to each well using a BioRAPTR dispenser and incubate the plates at room temperature for 2 hours. Measure fluorescence intensity at 460 and 530 nm emission and 405 nm excitation by an Envision detector. Data is expressed as the ratio of 460nm/530nm emissions. Add 4 uL of Cell-titer Glo to each well using BioRAPTR and incubate the plates at room temperature for 2 hours. Measure fluorescence intensity by a VewLux plate reader.

Row | SMILES | outcome | AC50
1 | S=c1[nH][nH]c(=S)s1 | inactive | 
2 | CC(C)CCOC(=O)CC(C)C | inactive | 
3 | O=S(=O)(O)c1cc(O)c(O)c(S(=O)(=O)O)c1 | inactive | 
4 | FC(F)(F)c1ccc(Cl)c(Cl)c1 | inactive | 
5 | Cc1ccncc1 | inactive | 
6 | CCCCCc1cccc(=O)o1 | inactive | 
7 | CC(O)COCC(C)O (stereo not given) | inactive | 
8 | C[C@]12CC[C@@H]3c4ccc(O)cc4CC[C@H]3[C@@H]1CC[C@@H]2O |  | 31.4 µM (active) and 17.7 µM (active) and 15.6 µM (active)
9 | C=C(C)C(=O)OCCC(C)OC(=O)C(=C)C (stereo not given) | inactive | 
10 | CCCC(O)C(CC)CO (stereo not given) | inactive | 
11 | C[C@H](CCC(=O)O)[C@H]1CC[C@H]2[C@@H]3CC[C@@H]4C[C@H](O)CC[C@]4(C)[C@H]3CC[C@]12C | inactive | 
12 | CCCO[Si](OCCC)(OCCC)OCCC | inactive | 
13 | CC(C)(O)CCc1ccccc1 | inactive | 
14 | CC(C)C(=O)OCC=Cc1ccccc1 | inactive | 
15 | c1ccc(OCCOc2ccccc2)cc1 | inactive | 
16 | CN(C)CCC=C1c2ccccc2CCc2ccccc21 | inactive | 
17 | CC(O)CNCC(C)O (stereo not given) | inactive | 
18 | Nc1cc([N+](=O)[O-])ccc1C(=O)O | inactive | 
19 | CC(=O)c1ccc(O)cc1 | inactive | 
20 | C=COCC1CCC(COC=C)CC1 (stereo not given) | inactive | 

Row | SMILES | outcome | AC50
21 | C=CC(=O)OCCCCCC | inactive | 
22 | CCCCC(CC)COCCO (stereo not given) | inactive | 
23 | Cc1ccc(C(C)(C)O)cc1 | inactive | 
24 | O=S1(=O)CC=CC1 | inactive | 
25 | CCCCCCCCCCCCOCCOS(=O)(=O)O | inactive | 
26 | CC1(C)CC(=O)CC(C)(C)N1 | inactive | 
27 | N=C1N=C(N)c2ccccc21 | inactive | 
28 | CC/C(=C(\c1ccccc1)c1ccc(OCCN(C)C)cc1)c1ccccc1 | inactive | 40 µM (active) and 84.5 µM (active) and 42 µM (active)
29 | CC(C)=CCCC(C)=CC(=O)O | inactive | 
30 | C=CCCCCCCCCC(=O)OCC | inactive | 
31 | CCCCOCCOC(=O)c1ccccc1C(=O)OCCOCCCC | inactive | 
32 | CC(=O)Oc1c(C)c(C)c2c(c1C)CC[C@@](C)(CCC[C@H](C)CCC[C@H](C)CCCC(C)C)O2 | inactive | 
33 | CCC(C)(C)C1CCC(OC)CC1 (stereo not given) | inactive | 
34 | CN(C)C | inactive | 
35 | OCCCO | inactive | 
36 | CC(=O)CC(=O)N(C)C | inactive | 
37 | O=C(OCc1ccccc1)c1ccccc1O | inactive | 
38 | C=C(C)C(N)=O | inactive | 
39 | CC(CO)c1ccccc1 (stereo not given) | inactive | 

Reference: PubChem BioAssay (EPA / NIEHS)
